# Reference: PubChem BioAssay (Tox21)
# Inconclusive results are not listed. Entries that show only a call come without a potency. Values without a mark were called inactive. Active and inactive are the calls of the source. Unless noted, calls follow the shape of the dose curve; as a rule, active = well fitted curve in the direction sought with a large enough effect in the repeat runs; inconclusive = weak or mixed curves; inactive = no such curve, though single readings can be large; an effect the other way counts as inactive or inconclusive.
# Columns and labels:
# [1] = qHTS assay to identify small molecule agonists of the RXR signaling pathway - cell viability counter screen (AID 1159529); also: nearly all actives have a fitted effect of over 50% in size; also: potency is read from the fitted curve at half-maximal effect;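 as to activity change, negative = cytotoxicity: HEK 293T cells carrying an RXR-alpha UAS beta-lactamase reporter; series mostly up to about 77 µM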
# Summary of the method: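 Tox21 10K compounds were tested for cytotoxicity against GeneBLAzer RXR-alpha HEK 293T cells grown in 2% charcoal-stripped FBS. Exposure lasted 16 hr at 37 C, 5% CO2; viability read by CellTiter-Glo luminescence.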
# [2] = qHTS assay to identify small molecule antagonists of the retinoid acid receptor (RAR) signaling pathway - cell viability counter screen (AID 1159551); also: nearly all actives have a fitted effect of over 35% in size
# Summary of the method: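 Luminescent ATP quantitation (CellTiter-Glo) gave cell viability in C3RL4 cells exposed to test chemicals for 6 h at 37 C alongside 1 uM final retinol.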
# [3] = qHTS assay to identify small molecule antagonists of the retinoic acid receptor (RAR) signaling pathway (AID 1159552; also: nearly all actives have a fitted effect of over 50% in size; also: potency is read from the fitted curve at half-maximal effect)
# Summary of the method: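 Overnight-plated C3RL4 reporter cells get compound, then retinol to 1 uM final; plates sit 6 hr at 37 C, 5% CO2. A luciferase reagent is added and light output recorded after 30 min at room temperature.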
# [4] = qHTS assay to identify small molecule agonists of the retinoic acid receptor (RAR) signaling pathway (AID 1159553); also: potency is read from the fitted curve at half-maximal effect
# Summary of the method: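 Luminescence from a RARE-driven luciferase reporter in C3RL4 cells served as the read-out, measured after 30 min with detection reagent at room temperature. Compounds in DMSO were applied for 6 hr at 37 C following overnight seeding.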
# [5] = qHTS assay to identify small molecule antagonists of the estrogen related receptor (ERR) signaling pathway - cell viability counter screen (AID 1224818);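 also: series mostly up to about 46 µM; viability measured after 17.5 h of compound exposure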
# Summary of the method: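 Multiplexed counter screen to separate cytotoxic compounds from true ERR modulators. ERR cells received DMSO-dissolved compounds after a 6 h pre-incubation, were exposed 17.5 h at 37 C, then assayed with CellTiter-Fluor fluorescence.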
# [6] = qHTS assay to identify small molecule agonists of the estrogen related receptor (ERR) signaling pathway (AID 1224820)
# Summary of the method: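 Quantitative HTS of the LOPAC library used NTP ERR reporter cells treated 18 h at 37 C. Signal is luminescence after One-Glo addition and a 30 min room-temperature incubation.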
# [7] = system: estrogen-related receptor alpha (ERRalpha) with PGC-1alpha coactivator, human; assay: qHTS assay to identify small molecule antagonists of the estrogen related receptor signaling pathway with the pleiotropic PPARgamma coactivator (PGC) (AID 1224821; calls by dose curve; also: nearly all actives have a fitted effect of over 50% in size; also: potency is read from the fitted curve at half-maximal effect)
# Summary of the method: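 Quantitative HTS for antagonism: PGC/ERR cells received compounds after 6 h attachment and were incubated 18 h at 37 C, with luminescence (One-Glo) as the endpoint.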
# [8] = qHTS assay to identify small molecule antagonists of the estrogen related receptor signaling pathway with the pleiotropic PPARgamma coactivator (PGC) cell viability counter screen (AID 1224822; also: potency is read from the fitted curve at half-maximal effect;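 also: viability read after 17.5 h compound exposure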)
# Summary of the method: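 Cells: PGC/ERR, 2,000/well, 1536-well format. Pre-incubation 6 h, 37 C/5% CO2. Compound exposure 17.5 h, 37 C. Detection: CellTiter-Fluor, 30 min, fluorescence.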
# [9] = qHTS assay to identify small molecule antagonists of the estrogen related receptor (ERR) signaling pathway (AID 1224819;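 also: luminescence from an ERR-driven luciferase reporter measured with One-Glo reagent; series mostly up to about 46 µM; nearly all actives have a fitted effect of over 50% in size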)
# Summary of the method: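 Seed ERR cells 2,000/well; rest 6 h at 37 C/5% CO2; pin compounds in DMSO; incubate 18 h at 37 C; add One-Glo; wait 30 min at room temperature; measure luminescence.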
structure (smiles),measurement,setting,value
COc1ccc(-c2ccccc2)cc1NNC(=O)OC(C)C,Potency,[1],inactive
same,Potency,[2],inactive
same,Potency,[3],inactive
same,Potency,[4],inactive
C#CCOC(C(=O)OCCN(C)C)(c1ccccc1)c1ccccc1,Potency,[1],inactive
same,Potency,[2],inactive
same,Potency,[3],inactive
same,Potency,[4],inactive
CC(C)(OO)c1ccccc1,Potency,[1],inactive
same,Potency,[2],inactive
same,Potency,[3],inactive
same,Potency,[4],inactive
CCOP(=S)(Oc1ccc([N+](=O)[O-])cc1)c1ccccc1 (stereo unspecified),Potency,[1],inactive
same,Potency,[2],inactive
same,Potency,[3],inactive
same,Potency,[4],inactive
c1cc2ccc3cccc4ccc(c1)c2c34,Potency,[1],36.3 µM (active)
same,Potency,[2],inactive
same,Potency,[3],inactive
same,Potency,[4],inactive
same,outcome,[5],inactive
same,outcome,[6],inactive
same,Potency,[7],inactive
same,Potency,[8],inactive
CCOP(O)OCC,Potency,[1],inactive
same,Potency,[2],inactive
same,Potency,[3],inactive
same,Potency,[4],inactive
CN1[C@@H]2CC[C@H]1CC(OC(=O)c1cc(Cl)cc(Cl)c1)C2 (stereo partly specified),Potency,[1],3.79 µM (active)
same,Potency,[2],inactive
same,Potency,[3],inactive
same,Potency,[4],inactive
CC[C@H]1C[C@H]2[C@@H]3CCC4=CC(=O)CC[C@@H]4[C@H]3CC[C@]2(C)[C@H]1O,Potency,[1],inactive
same,Potency,[2],inactive
same,Potency,[3],inactive
same,Potency,[4],inactive
CCCCCCC#N,Potency,[1],inactive
same,Potency,[2],inactive
same,Potency,[3],inactive
same,Potency,[4],inactive
CC(C)N(CCC(C(N)=O)(c1ccccc1)c1ccccn1)C(C)C (stereo unspecified),Potency,[1],inactive
same,Potency,[2],inactive
same,Potency,[3],inactive
same,Potency,[4],inactive
same,outcome,[5],inactive
same,outcome,[9],inactive
same,outcome,[6],inactive
same,Potency,[8],inactive
CCCN(CCCl)c1c([N+](=O)[O-])cc(C(F)(F)F)cc1[N+](=O)[O-],Potency,[1],inactive
same,Potency,[2],inactive
same,Potency,[4],inactive
CO[C@@H]1[C@H](OC(=O)NC(=O)CCl)CC[C@]2(CO2)[C@H]1[C@@]1(C)O[C@@H]1CC=C(C)C,"activity change, negative = cytotoxicity",[1],-19.4% [at 15.8 µM]
same,"activity change, negative = cytotoxicity",[2],2.96% [at 19 µM]
same,"activity, negative = inhibition",[3],1.57% [at 19 µM]
same,Potency,[4],inactive
CCCCOC(=O)c1ccccc1C(=O)OCc1ccccc1,Potency,[1],inactive
same,Potency,[2],inactive
same,Potency,[3],inactive
same,Potency,[4],inactive
same,outcome,[5],inactive
same,outcome,[9],inactive
same,outcome,[6],inactive
same,Potency,[7],inactive
same,Potency,[8],inactive
CCCC(Cn1cncn1)c1ccc(Cl)cc1Cl (stereo unspecified),Potency,[2],inactive
same,Potency,[4],inactive
CCOP(=O)(OCC)O/C(=C/Cl)c1ccc(Cl)cc1Cl,Potency,[1],inactive
same,Potency,[2],inactive
same,Potency,[4],inactive
COCCOCCO,Potency,[2],inactive
same,Potency,[4],inactive
same,outcome,[5],inactive
same,outcome,[9],inactive
same,outcome,[6],inactive
same,Potency,[7],inactive
same,Potency,[8],inactive
CC(C)(C)C(O)C(Oc1ccc(Cl)cc1)n1cncn1 (stereo unspecified),Potency,[1],inactive
same,Potency,[2],inactive
same,Potency,[4],inactive
same,outcome,[5],inactive
same,Potency,[8],inactive
CC(C)N(C(=O)COc1nnc(C(F)(F)F)s1)c1ccc(F)cc1,Potency,[2],inactive
same,Potency,[3],inactive
COCC(C)N(C(=O)CCl)c1c(C)csc1C (stereo unspecified),Potency,[2],inactive
O=C(OC1CCCCC1)c1ccccc1C(=O)OC1CCCCC1,Potency,[2],inactive
CCCCC(CC)COP(=O)(Oc1ccccc1)Oc1ccccc1 (stereo unspecified),Potency,[2],inactive
same,Potency,[3],inactive
same,Potency,[4],inactive
NC(=O)CI,Potency,[2],inactive
same,Potency,[4],inactive
same,outcome,[5],inactive
same,outcome,[9],inactive
same,outcome,[6],inactive
same,Potency,[7],11.9 µM (active)
same,Potency,[8],12.3 µM (active)
Clc1ccc(C(OCCN2CCCCC2)c2ccccc2)cc1 (stereo unspecified),Potency,[2],inactive
CO/N=C(/C(=O)OC)c1ccccc1COc1ccccc1C,Potency,[3],7.7 µM (active)
same,Potency,[4],inactive
N#Cc1cc(I)c(O)c(I)c1,Potency,[2],inactive
same,Potency,[3],68.6 µM (active)
same,Potency,[4],inactive
O=C1C(Cl)C(CCl)CN1c1cccc(C(F)(F)F)c1 (stereo unspecified),Potency,[2],inactive
Cc1ccccc1C(=O)Nc1cccc(OC(C)C)c1,Potency,[2],inactive
O=C(Nc1ccccc1)Nc1ccnc(Cl)c1,Potency,[2],inactive
same,Potency,[3],inactive
OCCCBr,Potency,[2],inactive
same,Potency,[3],inactive
same,Potency,[4],inactive
same,outcome,[5],inactive
same,outcome,[9],inactive
same,outcome,[6],inactive
same,Potency,[7],inactive
same,Potency,[8],inactive
CO/C=C(/C(=O)OC)c1ccccc1COc1cccc(C(F)(F)F)n1,Potency,[1],inactive
same,Potency,[4],inactive
Cc1ccc(-c2c(Cl)nc(C#N)n2S(=O)(=O)N(C)C)cc1,Potency,[2],inactive
same,Potency,[3],inactive
same,Potency,[4],68.5 µM (active)
COC1=CC(=O)O[C@@H](CCc2ccccc2)C1,Potency,[2],inactive
same,Potency,[3],inactive
same,Potency,[4],inactive
COP(=S)(OC)Oc1ccc([N+](=O)[O-])cc1Cl,Potency,[2],inactive
same,Potency,[3],inactive
CCCN(CC1CC1)c1c([N+](=O)[O-])cc(C(F)(F)F)cc1[N+](=O)[O-],Potency,[2],inactive
same,Potency,[4],inactive
II,Potency,[1],6.92 µM (active)
same,Potency,[3],68.6 µM (active)
same,Potency,[4],inactive
CNP(=O)(OC)Oc1ccc(C(C)(C)C)cc1Cl (stereo unspecified),Potency,[2],inactive
same,Potency,[3],inactive
same,Potency,[4],inactive
COc1nn(CSP(=S)(OC)OC)c(=O)s1,Potency,[2],inactive
same,outcome,[5],inactive
same,Potency,[8],inactive
COP(=S)(Oc1cc(Cl)c(Br)cc1Cl)c1ccccc1 (stereo unspecified),Potency,[2],inactive
same,Potency,[4],inactive
CC1(C)CCC(Cc2ccc(Cl)cc2)C1(O)Cn1cncn1 (stereo unspecified),Potency,[2],inactive
CCCCCCCCOC(=O)c1ccc(C(=O)OCCCCCCCC)c(C(=O)OCCCCCCCC)c1,Potency,[1],inactive
same,Potency,[2],inactive
same,Potency,[4],inactive
O=C=Nc1ccc(Cl)cc1,Potency,[2],inactive
same,Potency,[3],inactive
same,Potency,[4],24.3 µM (active)
Cc1c(F)c(F)c(COC(=O)C2C(/C=C(\Cl)C(F)(F)F)C2(C)C)c(F)c1F (stereo unspecified),Potency,[1],inactive
same,Potency,[2],inactive
same,Potency,[4],inactive
